The values below come from PubChem BioAssay.

Test [1] can be described thus: yeast TOR pathway RPL19A-GFP modulators, primary screen, cell-based, S. cerevisiae, multiplex flow cytometry (AID 1862; in the data active = percent of DMSO control GFP below about 86%;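 also: lower values mimic rapamycin by blocking the RPL19A rise seen in DMSO cells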). The conditions noted are these: S. cerevisiae RPL19A-GFP strain, flow cytometry fluorescence, 3 h; at 10 µM; stronger effect = lower value.
Test [2] can be described thus: modulators of MEP2-GFP levels in yeast, primary screen, S. cerevisiae, multiplex flow cytometry (AID 1867;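 active = GFP response, as percent of the DMSO control, above the screen-wide mean plus 3 SD, about 139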;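 also: median GFP channel fluorescence of barcode-gated MEP2-GFP cells measured by flow cytometry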). Conditions: S. cerevisiae MEP2-GFP strain, 3 h, at 10 µM, stronger effect = higher value, 100% means same as DMSO wells. In general terms: Flow cytometry measures light scatter and fluorescence of single cells or particles in a stream.
Test [3] is described as follows: modulators of CIT2-GFP expression in yeast, primary screen, S. cerevisiae, GFP fusion, multiplex flow cytometry (AID 1870;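 active = percent response above a set limit, the screen-wide mean plus 3 SD, cut at about 130% in these data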;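 also: barcoded CIT2-GFP strain pooled with four other GFP strains with rapamycin as positive control; median GFP fluorescence per well over plate mean of DMSO wells so 100% = DMSO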). The conditions noted are these: 3 h, at 10 µM, stronger effect = higher value.
Test [4] is described as follows: modulators of LAP4-GFP expression in yeast, primary screen, S. cerevisiae, multiplex flow cytometry (AID 1873;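 active = GFP signal, as percent of the solvent control, above the screen mean plus 3 SD, about 149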). Conditions: 3 h, at 10 µM, stronger effect = higher value.
A short description of test [5]: modulators of AGP1-GFP expression in yeast TOR pathway, primary screen, cell-based, multiplex flow cytometry, S. cerevisiae (AID 1887;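 active = GFP signal above the screen-wide mean plus 3 SD, that is over about 124.5% of the solvent control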;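 also: AGP1-GFP fusion strain of S. cerevisiae within a five-strain barcoded multiplex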). The conditions noted are these: 3 h, at 10 µM, stronger effect = higher value.
A short description of test [6]: inhibitors of CD8+ T cell-vesicle binding, pilot screen, LFA-1/ICAM-1 modulator project, MLPCN validation set, flow cytometry (AID 2523;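 active = response below a set limit, under 55% cells CD8-positive and vesicle-bound, and CD8 cells' 90th-percentile brightness under 279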;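 as to vesicle binding response: mean PE anti-B7-1 fluorescence of CD8+ cells relative to row control; 100% = QL9-loaded vesicles with DMSO vehicle in the same plate row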). The conditions noted are these: 2C mouse CD8+ T cells, at 7 µM, stronger effect = lower value; double positive events: measured here: CD8+/vesicle+ event percentage.
Test [7] has as its target Integrin beta-1 (Homo sapiens) + Integrin alpha-4 (Homo sapiens) (UniProt P13612+P05556). The test is described as follows: inhibition of HUTS-21 binding to VLA-4, pilot screen, VLA-4 allosteric modulator project, U937 cells, HUTS-21 mAb, flow cytometry, validation set (AID 2674;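 active = inhibition above 50%, about 3 SD of the validation set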;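 also: antibody binding induced by the VLA-4 ligand LDV present at three times its Kd; 0% = LDV ligand with antibody and no compound and 100% = antibody without LDV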). Conditions: HUTS-21 LIBS mAb binding, at 6.7 µM, stronger effect = higher value, binding induced by LDV ligand.

Test [8] can be described thus: superoxide lowering in aged yeast cells, pilot screen, validation compound set (AID 2706;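 active = superoxide response below 65% of plate, a cut near 3 SD across the whole screen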;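 also: yeast exposed to compound for one week at 30 degrees C before staining; 100% = mean of all compound wells on the same plate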). Conditions: S. cerevisiae aging, superoxide DHE fluorescence; at 10 µM; stronger effect = lower value.
Test [9] deals with Beta-adrenergic receptor kinase 1 (Homo sapiens) (UniProt P25098). The experiment in a line: GRK2 binders displacing RNA aptamer, biochemical, validation, human GRK2, bead flow cytometry (AID 488806;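 active = aptamer binding inhibition above 30%, about 3 SD of noise from non-fluorescent compounds; inactive = inhibition at or below 30%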). Conditions: bead-bound GRK2, FAM-aptamer displacement, at 10 µM, stronger effect = higher value.
For test [10], the target named is Beta-2 adrenergic receptor (Homo sapiens) (UniProt P07550). The experiment in a line: beta2AR agonists driving receptor internalization, pilot screen, cell-based, FAP fluorogen, flow cytometry, validation set (AID 504459;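 active = percent response above 42, roughly 3 SD of non-fluorescent test compounds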;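 also: agonist-driven loss of surface beta2AR via internalization measured by FAP dye flow cytometry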). Conditions: Am2.2-beta2AR cells, FAP surface receptor flow cytometry; at 10 µM; stronger effect = higher value.
Test [11] addresses AP-2 complex subunit beta (Homo sapiens) (UniProt P63010). The experiment in a line: inhibitors of arrestin peptide binding to AP2, pilot screen, biochemical, validation set, GST-AP2 beads, flow cytometry (AID 504541;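 active = inhibition above 54%, about 3 SD of non-fluorescent compounds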;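 also: AP2 carries R879A mutation and is captured from E. coli lysate; bead-bound FITC arrestin peptide fluorescence measuring arrestin peptide binding to AP2; 0% = DMSO wells and 100% = excess unlabeled arrestin peptide control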). Conditions: FITC arrestin peptide, at 10 µM, stronger effect = higher value, AP2 beta2 appendage fragment, R879A mutant.
Test [12] is described as follows: yeast V-ATPase proton transport modulators, S. cerevisiae, pHLuorin, HTS validation (AID 504600; in the data active = response above about 15%;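 also: plate controls were DMSO for no effect and reference compound for full effect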). The conditions noted are these: S. cerevisiae pHLuorin cytosolic pH, at 10 µM, stronger effect = higher value.
In test [13] the test system is anti-desmoglein-3 scFv antibody binding to human DSG3. The experiment in a line: inhibitors of anti-DSG3 scFv binding to DSG3, pilot screen, biochemical, validation compound set, bead-based, flow cytometry (AID 588368).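 Also: signal is the median channel fluorescence of bead-bound GFP antibody.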 Conditions: Protein G beads, DSG3-Fc, scFv-GFP binding, at 10 µM, stronger effect = lower value.
Test [14] is described as follows: inhibitors of fungal efflux pumps CDR1, CDR2, MDR1, pilot screen, validation compound set, multiplex, phenotypic (AID 588506;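 active = efflux inhibition above 0.42, the validation set average plus 4 SD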;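 also: Nile Red retained in cells so higher fluorescence means more efflux inhibition; 0 = negative control wells and 1 = enniatin B 25 µM full block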). The conditions noted are these: S. cerevisiae pump-expressing triplex, Nile Red efflux flow cytometry; at 10 µM; stronger effect = higher value; the pumps come from Candida albicans.
Test [15] deals with ATP-binding cassette sub-family B member 6 (Homo sapiens) (UniProt Q9NP58). The test is described as follows: ABCB6 transporter inhibitors, pilot screen, K562-ABCB6 cells, flow cytometry, validation set (AID 588550;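 active = inhibition above the screen-wide mean plus 3 SD, about 51%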;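 also: 0% = DMSO wells and 100% = benzethonium chloride 70 µM positive control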). Conditions: K562-ABCB6 porphyrin accumulation, 1 h, at 10 µM, stronger effect = higher value.
Test [16] in a line: promoters of myeloid differentiation in arrested cells, primary screen, cell-based, GFP/MAC1 double positive, flow cytometry, validation set (AID 588685;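 active = differentiation response of at least 50%, scaled between solvent and reference control, from cells with both markers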;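 also: compound exposure lasts four days before antibody staining and flow analysis; 0% = DMSO wells and 100% = 5 µM fulvestrant positive control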). The conditions noted are these: ER-HoxA9 marrow cells, stronger effect = higher value, normalized: vehicle 0, fulvestrant 100.

What is called inhibition is the change of the read-out against control, counted positive when it falls.

Results filed as inconclusive are left out. Calls of active or inactive are those of the source.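 The calls were made as follows, unless noted: active = binding below the plate cutoff, the plate median minus 3 SD, with a reading above zero; inconclusive = below the plate cutoff but reading exactly zero; inactive = the rest.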

Chain of ATP-binding cassette sub-family B member 6 (Homo sapiens) (Q9NP58 whole entry, looked up): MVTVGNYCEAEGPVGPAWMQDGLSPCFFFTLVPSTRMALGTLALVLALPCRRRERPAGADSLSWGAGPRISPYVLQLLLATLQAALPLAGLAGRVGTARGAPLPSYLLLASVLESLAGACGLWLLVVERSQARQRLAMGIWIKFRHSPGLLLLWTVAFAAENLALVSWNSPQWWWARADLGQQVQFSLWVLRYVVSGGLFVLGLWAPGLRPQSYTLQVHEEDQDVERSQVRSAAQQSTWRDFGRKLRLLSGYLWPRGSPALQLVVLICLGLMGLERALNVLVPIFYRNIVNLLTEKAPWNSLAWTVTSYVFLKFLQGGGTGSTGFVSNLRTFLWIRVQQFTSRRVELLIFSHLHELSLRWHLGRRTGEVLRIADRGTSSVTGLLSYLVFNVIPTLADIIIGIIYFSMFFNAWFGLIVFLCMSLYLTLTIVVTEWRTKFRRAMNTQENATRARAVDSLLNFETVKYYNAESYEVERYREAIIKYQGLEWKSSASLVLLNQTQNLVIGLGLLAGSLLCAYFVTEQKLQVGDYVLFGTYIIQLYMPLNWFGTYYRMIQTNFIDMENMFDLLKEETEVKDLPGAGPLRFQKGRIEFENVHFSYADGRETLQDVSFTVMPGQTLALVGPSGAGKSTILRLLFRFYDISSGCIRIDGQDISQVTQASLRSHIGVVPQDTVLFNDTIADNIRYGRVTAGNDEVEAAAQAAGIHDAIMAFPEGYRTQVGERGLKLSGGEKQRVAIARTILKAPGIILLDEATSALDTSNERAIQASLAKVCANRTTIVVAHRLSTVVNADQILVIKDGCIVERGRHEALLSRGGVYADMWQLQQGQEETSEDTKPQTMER
Chain of Integrin beta-1 (Homo sapiens) + Integrin alpha-4 (Homo sapiens) (P05556 whole entry, looked up): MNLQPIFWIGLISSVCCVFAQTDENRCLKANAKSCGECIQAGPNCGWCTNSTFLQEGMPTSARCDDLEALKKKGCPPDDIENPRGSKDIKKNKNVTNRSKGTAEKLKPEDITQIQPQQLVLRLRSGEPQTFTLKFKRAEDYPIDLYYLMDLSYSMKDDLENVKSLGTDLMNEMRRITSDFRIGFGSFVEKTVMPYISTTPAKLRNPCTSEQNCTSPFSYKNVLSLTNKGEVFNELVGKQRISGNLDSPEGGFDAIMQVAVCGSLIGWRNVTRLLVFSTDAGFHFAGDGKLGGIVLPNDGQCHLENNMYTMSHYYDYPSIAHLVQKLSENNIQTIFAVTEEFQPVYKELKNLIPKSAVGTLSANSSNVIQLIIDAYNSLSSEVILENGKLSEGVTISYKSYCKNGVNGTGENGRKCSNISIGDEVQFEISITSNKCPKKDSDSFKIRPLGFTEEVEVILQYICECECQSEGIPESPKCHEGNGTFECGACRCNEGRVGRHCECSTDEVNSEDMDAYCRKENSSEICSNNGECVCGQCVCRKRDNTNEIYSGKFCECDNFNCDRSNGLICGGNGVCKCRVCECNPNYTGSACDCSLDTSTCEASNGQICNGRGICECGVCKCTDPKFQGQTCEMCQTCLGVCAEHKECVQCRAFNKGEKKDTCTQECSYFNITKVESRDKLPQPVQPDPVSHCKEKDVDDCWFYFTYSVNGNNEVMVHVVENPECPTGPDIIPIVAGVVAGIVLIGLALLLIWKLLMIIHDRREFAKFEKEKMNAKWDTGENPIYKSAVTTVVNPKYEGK
Chain of Integrin beta-1 (Homo sapiens) + Integrin alpha-4 (Homo sapiens) (P13612 whole entry, looked up): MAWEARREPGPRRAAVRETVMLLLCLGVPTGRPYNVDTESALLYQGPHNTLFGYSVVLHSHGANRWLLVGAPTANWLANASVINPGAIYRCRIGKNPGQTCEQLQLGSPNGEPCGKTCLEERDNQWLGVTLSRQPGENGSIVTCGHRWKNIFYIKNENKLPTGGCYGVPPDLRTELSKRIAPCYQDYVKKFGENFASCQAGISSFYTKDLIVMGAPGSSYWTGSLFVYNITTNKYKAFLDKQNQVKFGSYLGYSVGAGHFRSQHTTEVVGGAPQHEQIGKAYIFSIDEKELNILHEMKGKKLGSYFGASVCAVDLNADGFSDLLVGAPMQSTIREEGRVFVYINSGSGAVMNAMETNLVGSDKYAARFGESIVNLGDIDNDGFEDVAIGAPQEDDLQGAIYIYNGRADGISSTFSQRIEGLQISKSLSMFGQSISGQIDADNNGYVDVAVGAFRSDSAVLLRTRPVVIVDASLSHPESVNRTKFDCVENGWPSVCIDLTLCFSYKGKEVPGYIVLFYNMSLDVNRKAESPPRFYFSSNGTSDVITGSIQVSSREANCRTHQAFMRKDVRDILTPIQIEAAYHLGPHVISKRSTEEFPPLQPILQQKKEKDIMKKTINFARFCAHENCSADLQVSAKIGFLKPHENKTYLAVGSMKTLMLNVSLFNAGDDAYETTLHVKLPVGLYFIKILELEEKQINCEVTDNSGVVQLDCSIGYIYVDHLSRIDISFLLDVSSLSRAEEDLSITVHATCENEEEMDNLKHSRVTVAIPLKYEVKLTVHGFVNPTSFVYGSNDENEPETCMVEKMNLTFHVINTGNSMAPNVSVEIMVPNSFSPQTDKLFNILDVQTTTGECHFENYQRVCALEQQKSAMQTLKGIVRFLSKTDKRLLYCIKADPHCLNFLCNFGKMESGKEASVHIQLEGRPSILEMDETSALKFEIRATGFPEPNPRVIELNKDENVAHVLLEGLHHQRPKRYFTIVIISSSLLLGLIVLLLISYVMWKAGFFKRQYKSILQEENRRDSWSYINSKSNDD
Chain of Beta-2 adrenergic receptor (Homo sapiens) (P07550 whole entry, looked up): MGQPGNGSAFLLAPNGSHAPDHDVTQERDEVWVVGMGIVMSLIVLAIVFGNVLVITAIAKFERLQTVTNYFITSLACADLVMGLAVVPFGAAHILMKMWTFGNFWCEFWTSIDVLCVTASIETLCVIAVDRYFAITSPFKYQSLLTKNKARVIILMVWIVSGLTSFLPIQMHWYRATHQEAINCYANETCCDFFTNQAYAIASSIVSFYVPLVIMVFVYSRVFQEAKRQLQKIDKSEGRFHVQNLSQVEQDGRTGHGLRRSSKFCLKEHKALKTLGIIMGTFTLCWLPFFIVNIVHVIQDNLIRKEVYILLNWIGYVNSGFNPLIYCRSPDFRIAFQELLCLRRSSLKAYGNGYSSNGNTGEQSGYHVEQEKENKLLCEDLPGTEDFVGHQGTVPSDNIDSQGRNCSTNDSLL
Chain of Beta-adrenergic receptor kinase 1 (Homo sapiens) (P25098 whole entry, looked up): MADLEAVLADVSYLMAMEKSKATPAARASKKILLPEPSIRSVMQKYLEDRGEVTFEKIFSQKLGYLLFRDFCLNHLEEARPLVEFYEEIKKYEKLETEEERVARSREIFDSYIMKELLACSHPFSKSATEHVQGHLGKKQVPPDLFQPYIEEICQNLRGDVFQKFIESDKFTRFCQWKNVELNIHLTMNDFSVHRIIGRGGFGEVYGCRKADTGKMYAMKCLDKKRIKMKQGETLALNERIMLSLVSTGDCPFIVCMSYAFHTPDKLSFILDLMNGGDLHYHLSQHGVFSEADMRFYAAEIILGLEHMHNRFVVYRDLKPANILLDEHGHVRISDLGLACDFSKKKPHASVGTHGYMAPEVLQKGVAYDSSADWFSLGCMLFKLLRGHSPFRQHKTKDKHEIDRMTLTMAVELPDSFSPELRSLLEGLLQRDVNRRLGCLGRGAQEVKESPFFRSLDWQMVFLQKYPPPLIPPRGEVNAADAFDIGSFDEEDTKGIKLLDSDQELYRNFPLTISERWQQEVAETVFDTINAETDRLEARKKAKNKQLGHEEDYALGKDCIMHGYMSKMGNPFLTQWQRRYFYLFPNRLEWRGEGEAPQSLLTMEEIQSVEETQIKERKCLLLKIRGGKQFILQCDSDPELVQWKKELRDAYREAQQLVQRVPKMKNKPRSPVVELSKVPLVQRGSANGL
Chain of AP-2 complex subunit beta (Homo sapiens) (P63010 whole entry, looked up, the tested form may be a part, one chain of several): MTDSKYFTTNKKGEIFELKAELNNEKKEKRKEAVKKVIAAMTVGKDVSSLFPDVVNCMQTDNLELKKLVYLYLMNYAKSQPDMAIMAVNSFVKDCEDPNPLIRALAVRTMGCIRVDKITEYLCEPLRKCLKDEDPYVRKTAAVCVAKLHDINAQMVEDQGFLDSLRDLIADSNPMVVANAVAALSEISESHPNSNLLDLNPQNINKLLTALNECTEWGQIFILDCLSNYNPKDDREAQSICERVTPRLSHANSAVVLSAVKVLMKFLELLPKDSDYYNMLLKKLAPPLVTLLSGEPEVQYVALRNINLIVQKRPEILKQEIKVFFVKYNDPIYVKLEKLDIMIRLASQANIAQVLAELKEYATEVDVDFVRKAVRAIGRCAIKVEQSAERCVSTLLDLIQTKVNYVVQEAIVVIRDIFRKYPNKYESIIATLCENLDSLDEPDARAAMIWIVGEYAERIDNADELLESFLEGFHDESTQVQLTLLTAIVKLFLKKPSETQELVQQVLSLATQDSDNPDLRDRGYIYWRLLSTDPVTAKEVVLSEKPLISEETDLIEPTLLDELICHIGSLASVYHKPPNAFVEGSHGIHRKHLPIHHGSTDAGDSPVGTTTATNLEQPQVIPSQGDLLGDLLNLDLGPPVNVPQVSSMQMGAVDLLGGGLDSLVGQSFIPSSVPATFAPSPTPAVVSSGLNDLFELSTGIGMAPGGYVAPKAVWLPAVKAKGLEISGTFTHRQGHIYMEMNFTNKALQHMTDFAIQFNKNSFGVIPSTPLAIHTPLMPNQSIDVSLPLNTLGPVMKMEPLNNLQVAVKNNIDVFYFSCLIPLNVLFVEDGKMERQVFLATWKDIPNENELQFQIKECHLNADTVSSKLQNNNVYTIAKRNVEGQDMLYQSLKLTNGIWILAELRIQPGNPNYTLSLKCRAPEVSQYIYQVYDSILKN

As to `COC(=O)C1[C@H]2C(=O)N(Cc3cccs3)C[C@]23C=C[C@H]1O3` (stereo not given in full), the percent of DMSO control GFP in test [1] is 105% (inactive). In addition, the figures for the GFP response vs DMSO in test [2] and in test [4] were 90.9% (inactive) and 80.2% (inactive), respectively. The percent response of DMSO control in test [3] is 105% (inactive). The GFP response, % of DMSO in [5] is 99.5% (inactive). Further, the double positive events in test [6] turned out to be 58.4%. In addition, in test [6], the vesicle binding response was 194% (inactive). The inhibition was 28.6% (inactive) in test [7], -9.57% (inactive) in test [11] and 6% (inactive) in [15]. In addition, in [8], the superoxide response (% of plate) was 98.1% (inactive). Besides, in test [9], the aptamer binding inhibition is 2% (inactive). Moreover, the figures for the response in test [10] and in test [12] were -4.45% (inactive) and 2.19% (inactive), respectively. In addition, the binding (% of control) in test [13] is 95% (inactive). In [14], the efflux inhibition (fraction of control) is 0.3 (inactive). The differentiation response in [16] is 14.9% (inactive).

For `CC1(C)Cc2nc3sc4c(=O)n(CC(N)=O)cnc4c3cc2CO1`, in test [1], the percent of DMSO control GFP was 90.9% (inactive). Moreover, the GFP response vs DMSO in test [2] was 134% (inactive); in [4], 73.2% (inactive). Moreover, the percent response of DMSO control in test [3] is 115% (inactive). Further, the GFP response, % of DMSO in [5] was 82.2% (inactive). The same compound gave a double positive events in test [6] of 67.5%. Besides, in [6], the vesicle binding response is 159% (inactive). Further, the inhibition in [7] is 3.55% (inactive); in [11], 12.8% (inactive); in [15], 14% (inactive). Moreover, the superoxide response (% of plate) in test [8] is 102% (inactive). Also, in test [9], the aptamer binding inhibition is 10% (inactive). The response was -4.57% (inactive) in test [10] and -2.49% (inactive) in test [12]. For the same compound, the binding (% of control) in test [13] was 97% (inactive). Also, the efflux inhibition (fraction of control) in test [14] is 0.41 (inactive). The differentiation response in test [16] was -9.01% (inactive).

In the case of `COc1cc(-c2nnc(-c3cccs3)o2)cc(OC)c1OC`, the percent of DMSO control GFP in test [1] was 102% (inactive). Besides, the GFP response vs DMSO in [2] was 106% (inactive); in test [4], 103% (inactive). In test [3], the percent response of DMSO control was 99.7% (inactive). In addition, the GFP response, % of DMSO in test [5] was 86.3% (inactive). The same compound yielded a double positive events in [6] of 61.1%. For the same compound, the vesicle binding response in test [6] is 98.4% (inactive). For the same compound, the inhibition in test [7] was -1.09% (inactive); in [11], 5.76% (inactive); in test [15] it was 29% (inactive). In [8], the superoxide response (% of plate) was 99.2% (inactive). Moreover, the aptamer binding inhibition in test [9] was 3% (inactive). The figures for the response in test [10] and in [12] were -28% (inactive) and 33.5% (active), respectively. The binding (% of control) in test [13] was 101% (inactive). For the same compound, the efflux inhibition (fraction of control) in test [14] was 0.15 (inactive). Further, the differentiation response in [16] was -1.65% (inactive).

Consider `CC(C)Cc1ccc(C(C)C(=O)O)cc1` (stereo not given), for which, in [1], the percent of DMSO control GFP is 105% (inactive). Besides, the GFP response vs DMSO was 104% (inactive) in [2] and 142% (inactive) in test [4]. For the same compound, the percent response of DMSO control in test [3] was 95.7% (inactive). Also, in test [5], the GFP response, % of DMSO is 111% (inactive). This compound also showed a double positive events in [6] of 59.8%. The vesicle binding response in test [6] was 141% (inactive). Besides, the inhibition was 4.84% (inactive) in [7], -1.77% (inactive) in test [11] and 5% (inactive) in test [15]. The superoxide response (% of plate) in test [8] is 144% (inactive). Besides, the aptamer binding inhibition in test [9] is 0% (inactive). The response in test [10] was -11.9% (inactive); in test [12], 0.95% (inactive). Moreover, the binding (% of control) in [13] is 107% (inactive). Moreover, the efflux inhibition (fraction of control) in [14] is -0.17 (inactive). In addition, the differentiation response in test [16] is -1.05% (inactive).

With `CNCCCC1c2ccccc2C=Cc2ccccc21`, the percent of DMSO control GFP in test [1] was 96.1% (inactive). Besides, the values for the GFP response vs DMSO in test [2] and in test [4] were 116% (inactive) and 83.1% (inactive), respectively. Besides, the percent response of DMSO control in [3] is 108% (inactive). Further, in [5], the GFP response, % of DMSO was 97% (inactive). The double positive events in test [6] is 71.4%. In [6], the vesicle binding response is 307% (inactive). For the same compound, the figures for the inhibition in test [7], in test [11] and in test [15] were 8.4% (inactive), -2.69% (inactive) and 9% (inactive), respectively. The superoxide response (% of plate) in test [8] was 103% (inactive). For the same compound, in test [9], the aptamer binding inhibition is -3% (inactive). For the same compound, the response in test [10] was 23.4% (inactive); in test [12], 0.79% (inactive). Also, the binding (% of control) in test [13] is 101% (inactive). In test [14], the efflux inhibition (fraction of control) is 0.16 (inactive). Further, the differentiation response in test [16] was -3.28% (inactive).
